What all share (type): functional
Assay [1] addresses Solute carrier family 2, facilitated glucose transporter member 1 (Homo sapiens) (UniProt P11166). Put plainly: ST_JUDE_LEISH: Cytotoxicity at 2uM final concentration against transgenic Leishmania Mexicana promastigotes LmGLUT1 that are glucose transport deficient and complemented with the human glucose transporter GLUT1. Activity is measured by DNA content using SYBR green in vitro.

Assay [2] addresses Hexose transporter 1 (Plasmodium falciparum) (UniProt O97467). Put plainly: ST_JUDE_LEISH: Cytotoxicity at 2uM final concentration against transgenic Leishmania Mexicana promastigotes LmPfHT that are glucose transport deficient and complemented with the Plasmodium falciparum hexose transporter. Activity is measured by DNA content using SYBR green in vitro.
Assay [3] has as its target Glucose transporter (Leishmania mexicana) (UniProt O61059). Put plainly: ST_JUDE_LEISH: Cytotoxicity at 2uM final concentration against transgenic Leishmania Mexicana promastigotes LmGT2 that are glucose transport deficient and complemented with the L. Mexicana glucose transporter 2. Activity is measured by DNA content using SYBR green in vitro.

The inhibition is the change of the read-out against control, counted positive when it falls.

Chain of Solute carrier family 2, facilitated glucose transporter member 1 (Homo sapiens) (P11166 whole entry): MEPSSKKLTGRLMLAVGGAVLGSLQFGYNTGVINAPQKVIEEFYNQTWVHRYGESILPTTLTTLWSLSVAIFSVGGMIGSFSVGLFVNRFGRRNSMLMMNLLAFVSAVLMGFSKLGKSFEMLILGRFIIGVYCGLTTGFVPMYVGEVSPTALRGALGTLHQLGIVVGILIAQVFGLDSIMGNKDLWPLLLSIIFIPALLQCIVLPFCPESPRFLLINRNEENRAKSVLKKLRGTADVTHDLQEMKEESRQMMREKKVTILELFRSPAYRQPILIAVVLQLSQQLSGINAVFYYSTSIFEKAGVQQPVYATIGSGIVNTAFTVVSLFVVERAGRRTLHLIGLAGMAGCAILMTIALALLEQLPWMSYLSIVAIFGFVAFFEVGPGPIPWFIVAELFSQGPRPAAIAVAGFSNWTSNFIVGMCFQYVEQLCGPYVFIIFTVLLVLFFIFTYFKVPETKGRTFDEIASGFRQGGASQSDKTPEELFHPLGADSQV

On to `Cc1cnc(NCCc2ccc(F)cc2)nc1NCCC(=O)Nc1ccccc1`, for which the inhibition in assay [1] is 4.88%; in assay [2] it was 4.76%; in assay [3] it was 2.38%.

For the compound `N#Cc1ccc(N2CCN(Cc3cccc(-c4cccc(-c5nc6cc(C(F)(F)F)ccc6[nH]5)c4)c3)CC2)nc1`, the results for the inhibition in assay [1], in assay [2] and in assay [3] were 0.03%, 0.73% and -2.37%, respectively.

For the compound `CC(C)N1CCC(NCc2ccc(-c3ccc(Cl)cc3)cc2)CC1`, the values for the inhibition in assay [1], in assay [2] and in assay [3] were 11.6%, 13.6% and 10.2%, respectively.

On to `CN1CCCC(CN2CCN(Cc3cccc(-c4ccc(-c5nc6cc(C(F)(F)F)ccc6[nH]5)cc4)c3)CC2)C1` (stereo unspecified), for which the inhibition in assay [1] amounted to 1.06%; in assay [2], 0.64%; in assay [3] it was 1.86%.

For the compound `COc1ccc(NC(=O)Nc2ccc(-c3ccccc3)cc2)cc1Cn1cnc(N2CCCNCC2)cc1=O`, the inhibition in assay [1] stood at 3.65%; in assay [2], 2.02%; in assay [3], 4.94%.

For the compound `c1ccc(CCNCc2ccc(-c3ccc(CNc4ccc5ncccc5c4)cc3)cc2)cc1`, the inhibition came out at 9.9% in assay [1], 1.61% in assay [2] and 2.13% in assay [3].

In the case of `CN1CCC(N2CCN(C(=O)c3cccc(-c4cccc(-c5nc6ccccc6[nH]5)c4)c3)CC2)CC1`, the values for the inhibition in assay [1], in assay [2] and in assay [3] were 0.86%, 2.54% and 2.11%, respectively.

On to `c1cc(OCCN2CCCC2)ccc1CNC1CCN(CC2CCCCC2)CC1`, for which the inhibition in assay [1] was -3.76%; in assay [2] it was -0.11%; in assay [3] it was -4.21%.

For `CN(C(=O)NCCc1ccccc1)C1CCN(CCCCCNC(=O)/C=C/c2ccc(Cl)c(Cl)c2)CC1`, the inhibition in assay [1] worked out at 14.9%; in assay [2], 12%; in assay [3], 12.4%.

As for `N#Cc1cccc(NC(=O)Nc2cccc(-c3cccc(-c4nc5cc(C(F)(F)F)ccc5[nH]4)c3)c2)c1`, the inhibition in assay [1] turned out to be 2.08%; in assay [2] it was 1.85%; in assay [3] it was 3.18%.

Take `Cc1cc(Nc2cccc(C(F)(F)F)c2)nc(Nc2cccc(C(F)(F)F)c2)n1`: the inhibition was 4.73% in assay [1], 4.81% in assay [2] and -0.49% in assay [3].

For the compound `COc1cccc(CN2CCCC(OC(c3ccccc3)c3ccccc3)C2)c1O` (stereo unspecified), the figures for the inhibition in assay [1], in assay [2] and in assay [3] were 1%, -1.82% and 0.05%, respectively.

With `Cc1[nH]c2ccc(C#N)cc2c(=O)c1Br`, the results for the inhibition in assay [1], in assay [2] and in assay [3] were 2.13%, 1.62% and 1.31%, respectively.

Consider `Nc1nc(N)c2c(ccc3nn(S(=O)(=O)N4CCCC4)cc32)n1`, for which the inhibition came to 4.35% in assay [1], 4.05% in assay [2] and 4.06% in assay [3].

As to `Nc1nccc2ccc(-c3ccncc3)cc12`, the inhibition was determined as 5.87% in assay [1], 7.14% in assay [2] and 6.25% in assay [3].

Turning to `COc1cc2nc(NCCc3ccccc3)nc(NC(C)c3ccccc3)c2cc1OC` (stereo unspecified), the figures for the inhibition in assay [1], in assay [2] and in assay [3] were 7.18%, 6.76% and 3.19%, respectively.

For the compound `COc1ccc2nccc([C@@H](O)CN3CCC(NC(=O)C(c4cc5ccccc5o4)N4CCN(C(c5ccccc5)c5ccccc5)CC4)CC3)c2c1` (stereo partly specified), the values for the inhibition in assay [1], in assay [2] and in assay [3] were 3.01%, 1.55% and 1.41%, respectively.

In the case of `Cc1ccnc2nc(C(=O)Nc3cc(C(F)(F)F)ccc3N3CCCCC3)nn12`, the inhibition in assay [1] was 1.48%; in assay [2], 2.09%; in assay [3] it was 1.77%.

For the compound `COc1cccc(N(CCCN2C(=O)c3cccc4cccc(c34)C2=O)C(=O)c2ccccc2C)c1`, the inhibition in assay [1] was found to be 5.96%; in assay [2] it was 7.4%; in assay [3] it was 0.69%.

For `Cc1[nH]c(/C=C2\C(=O)Nc3ccc(S(=O)(=O)Cc4c(Cl)cccc4Cl)cc32)c(C)c1C(=O)N1CCC[C@@H]1CN1CCCC1`, the inhibition in assay [1] came to 1%; in assay [2], 0.58%; in assay [3], 2.26%.

With `CC(=O)Nc1ccc(CN2CCC(NC(=O)c3ccc(-c4ccc(N(C)C)cc4)s3)CC2)cc1`, the inhibition amounted to 2.06% in assay [1], 1.82% in assay [2] and 2.63% in assay [3].

For the compound `CS(=O)(=O)c1ccc(CCNCc2ccc(-c3ccc(CN(C(=O)c4ccco4)C4CCN(Cc5ccccc5)CC4)cc3)nc2)cc1`, the inhibition in assay [1] was found to be 1.33%; in assay [2], 0.67%; in assay [3] it was 4.41%.

Consider `COc1ccc2nc(-c3ccccc3)cc(N/N=C/c3ccc([N+](=O)[O-])cc3)c2c1`, for which the results for the inhibition in assay [1], in assay [2] and in assay [3] were 6.36%, 6.3% and 2.43%, respectively.

As for `Cc1cc(Br)cnc1CCCCNc1cc(=O)c2ccccc2[nH]1`, the inhibition in assay [1] is 4.59%; in assay [2] it was 6.14%; in assay [3], 4.81%.

Consider `CN(C)Cc1cccc(-c2ccc(NC(=O)c3ccc4c(=O)n(Cc5ccoc5)cnc4c3)cc2)c1`, for which the inhibition amounted to 63.7% in assay [1], 54.6% in assay [2] and 24.1% in assay [3].

Turning to `CC(C)c1ccc(CN2CCC(NC(=O)c3ccc(-c4cccc(Cl)c4)s3)CC2)cc1`, the values for the inhibition in assay [1], in assay [2] and in assay [3] were 5.24%, 4.2% and 7.5%, respectively.

With `COc1ccc(CNc2ncnc3c2[nH]c2ccc(F)cc23)cc1`, the figures for the inhibition in assay [1], in assay [2] and in assay [3] were 7.12%, 7.69% and 4.52%, respectively.

For the compound `CC(CCCCC(=O)Nc1ccc(C(F)(F)F)cc1)NCC(O)c1cccc(Cl)c1` (stereo unspecified), the inhibition in assay [1] was 1.04%; in assay [2] it was -0.95%; in assay [3], 1.56%.

As to `CCC(C)c1ccc(NC(=O)Nc2ccnc3ccccc23)cc1` (stereo unspecified), the inhibition stood at 2.93% in assay [1], 6.23% in assay [2] and 2.25% in assay [3].

Take `COc1ccc(CN2CCC(CNC(C)c3cccc4ccccc34)CC2)cc1` (stereo unspecified): the inhibition in assay [1] was 7.32%; in assay [2] it was 12.7%; in assay [3], 5.96%.

As to `O=C(/C=C/c1ccc(Cl)c(Cl)c1)NCCCCCN1CCC(NC(=O)Nc2ccc(Cl)c(C(F)(F)F)c2)CC1`, the inhibition in assay [1] is 1.18%; in assay [2], 0.31%; in assay [3] it was 1.66%.

`O=C(Nc1cccc(-c2ccc(-c3nc4cc(C(F)(F)F)ccc4[nH]3)cc2)c1)c1c[nH]cn1`: the inhibition in assay [1] worked out at 5.73%; in assay [2], 5.19%; in assay [3], 0.52%.

The values above are taken from ChEMBL document CHEMBL3433997, “St. Jude Leishmania screening dataset” (2016).
